# This is a sample that favours compounds with a hit; in the whole collection about 6.5% have one here.
# VACV mCherry inh = vaccinia inhibition (mCherry reporter); Vaccinia virus mCherry reporter infection, fluorescence; Potency, µM (series often up to 36.5 µM), usual class: inhibitors; actives 0.63% (n = 310,000); AID 720579; calls by dose curve; tested in A549 cells; note: nearly all actives have a fitted effect of over 35% in size
# Vaccinia Venus = inhibitors of vaccinia virus (Venus reporter) | actives 0.46% (n = 330,000) | Potency, µM (top dose mostly 36.5 µM), hits mostly inhibitors | Vaccinia virus Venus reporter expression, fluorescence; calls by dose curve; tested in A549 cells; note: nearly all actives have a fitted effect of over 30% in size
# HCMV antiviral = inhibitors of human cytomegalovirus. HFF cells, HCMV-luciferase reporter, 72 h; hits give low values. actives 4.5% (n = 410,000). activity change, negative = inhibition, % at 57.5 µM; in the data active = activity change below about -60%; inconclusive = no clear call, values can overlap the other calls; inactive = above about -39%
#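 Cell-based, HFFs, 1000 cells/well, 16 h 37C; cpds in DMSO + HCMV-luc, MOI 1 PFU/cell; 72 h 37C; OneGlo luminescence after 5 min RT; norm. to buffer vs Salinomycin 10uM.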
# Marburg entry inh = Marburg virus entry inhibition. Marburg virus pseudotyped entry inhibition, cell reporter. Potency, µM (titrated, usually from 37.8 µM), usual class: inhibitors. actives 1.8% (n = 300,000); calls by dose curve; tested in HEK293 cells
# FMDV antiviral = blocks foot and mouth disease virus | Potency, µM (titrated, usually from 57.9 µM), actives largely listed as inhibitors | FMDV antiviral cell-based qHTS | actives 1.2% (n = 410,000); calls by dose curve; tested in HEK293T cells; note: read-out not given here; nearly all actives have a fitted effect of over 45% in size
# LASV entry inh = Lassa virus entry inhibition; actives 1.2% (n = 300,000); Potency, µM (series often up to 37.9 µM), hits mostly inhibitors; Lassa virus pseudotype entry inhibition, cell reporter; calls by dose curve; tested in HEK293 cells; note: nearly all actives have a fitted effect of over 50% in size
# Numbers stand for hits; – = inactive; ? = inconclusive; · = no result given.
SMILES,VACV mCherry inh,Vaccinia Venus,HCMV antiviral,Marburg entry inh,FMDV antiviral,LASV entry inh
Nc1c(S(=O)(=O)c2cccs2)c2nc3ccccc3nc2n1/N=C/c1cccc(O)c1,?,11.2µM,-102.7,?,39.8µM,?
Cc1nc2ccccc2n1CC(O)COc1ccc(Br)cc1 (configuration not stated),–,–,-80,?,?,·
COc1cccc(N/C=C/C(=O)c2ccc(C)cc2)c1,·,·,–,·,–,·
COC(=O)[C@]1(S(=O)(=O)c2ccccc2)CC(=O)N(Cc2ccccc2)[C@@H]1c1ccccc1,·,·,–,·,·,·
Cc1ccc(C)c(CSc2c(C(C)C)cnc3c2c(=O)n(C)c(=O)n3C)c1,–,–,–,·,–,–
Cc1ccc(C(=O)COC(=O)C(CC(C)C)NC(=O)C2CCC(C)CC2)cc1 (configuration not stated),–,–,–,–,–,–
Cc1ccc(Cn2ccc(NC(=O)c3cc(C)on3)n2)cc1,–,–,–,?,–,–
Cc1onc(-c2ccccc2Cl)c1C(=O)OCC(=O)N1CCC(C)CC1,·,·,–,·,–,·
COc1ccccc1C(C)NC(=O)CCC(=O)N1CCN(S(=O)(=O)c2ccc(Cl)cc2)CC1 (configuration not stated),–,–,–,?,35µM,?
Cc1ccc2nc(-c3ccc(NC(=O)COC(=O)c4cncc(Br)c4)cc3)sc2c1,–,–,–,?,–,?
O=c1oc2ccccc2cc1-c1csc(Cc2nc(-c3ccc(Cl)cc3)cs2)n1,–,–,-96.1,?,?,?
CC(C)(C)C1CCC2(CC1)CC(=O)c1ccccc1O2 (configuration not stated),–,–,-61,·,–,·
Cc1cccc(/C=C/c2nc3ccccc3c(=O)[nH]2)c1,–,–,–,?,–,3.55µM
O=C1CC(c2nc3ccccc3[nH]2)CN1c1ccccc1F (configuration not stated),–,–,–,·,–,·
COc1ccc(-c2csc(NC(=O)CSc3ccc(Br)cc3)n2)c(OC)c1,–,–,–,?,?,13µM
CC1=Nc2ccccc2N=C(NC(=O)c2ccccc2)C1c1ccc(Cl)cc1 (configuration not stated),–,–,-63.0,?,–,?
COc1ccc(NC(=O)c2cc(S(=O)(=O)NCCC3=CCCCC3)ccc2F)cc1,?,–,-79.6,·,–,?
Clc1ccc(CNc2nc(CN3CCOCC3)nc3scc(-c4ccccc4)c23)cc1,?,?,–,20µM,14µM,?
Cc1ccccc1NC(=O)COc1ccccc1C(=O)Nc1ccccc1,–,–,·,·,·,·
CC(C)(C)c1ccc(OCc2ccc(C(=O)N3CCOCC3)o2)cc1,–,?,-70.8,?,–,7.94µM
COc1cc2ncnc(NCc3ccc(F)cc3)c2cc1OC,–,–,–,?,–,?
COc1cccc(CN(C)CC(=O)Nc2ccccc2C(C)C)c1,–,–,-64.7,?,?,–
COc1ccc(-c2nc3cnc(N4CCOCC4)nc3n(CCc3ccccc3)c2=O)cc1,·,·,·,·,–,·
O=C(CSc1n[nH]c(-c2ccc(S(=O)(=O)NC3CCCCC3)cc2)n1)N1CCCC1,–,–,-61.2,–,·,?
CCOc1ccc(-n2c(SCC(=O)Nc3ccc(CC)cc3)nc3n[nH]c(C)c3c2=N)cc1,–,?,–,?,–,?
SMILES,VACV mCherry inh,Vaccinia Venus,HCMV antiviral,Marburg entry inh,FMDV antiviral,LASV entry inh
CC[C@H]1OC(=O)[C@H](C)C(=O)[C@H](C)[C@@H](O[C@@H]2O[C@H](C)C[C@H](N(C)C)[C@H]2O)[C@](C)(OC)C[C@@H](C)C(=O)[C@H](C)[C@H]2N(CCCCn3cnc(-c4cccnc4)c3)C(=O)O[C@]12C,–,–,·,·,–,·
COc1cc(C(=O)N/N=C/c2sccc2C)cc(OC)c1OC,?,–,-87,?,–,?
Cc1ccc([C@H]2C[C@]34CNS(=O)(=O)[C@H]3C[C@H]2O4)cc1,·,·,–,·,·,·
O=C(c1ccccc1)c1nn(-c2ccccc2)c(=O)cc1C(F)(F)F,·,–,-67,?,–,?
NC(=O)c1ccc(Sc2nnc(-c3cccs3)n2CC2CCCO2)c([N+](=O)[O-])c1 (configuration not stated),7.9µM,11µM,–,–,–,–
c1ccc(COc2ccc(-c3cc4nc(NCCN5CCOCC5)ccn4n3)cc2)cc1,–,–,-62,·,–,·
CCOC(=O)N1CCN(c2ncnc3scc(-c4ccccc4)c23)CC1,–,–,–,?,–,–
Cc1cccc(NC(=S)NCCc2ccccc2)n1,?,–,-72,?,–,?
CC1/C=C/C=C/C=C/C=C/C=C/C=C/C=C/C(OC2OC(C)C(O)C(N)C2O)CC2O[C@@](O)(CC(O)CC(O)C(O)CCC(O)CC(O)CC(=O)OC(C)[C@H](C)C1O)CC(O)C2C(=O)O (some centres not stated),–,–,·,·,–,·
O=C(CCCSc1nc2ccccc2[nH]1)N1CCN(c2ccccc2)CC1,·,·,–,?,?,–
COc1ccccc1OCc1ccc(C(=O)NC(C)(C)C)o1,·,–,–,–,?,–
Cc1cc(SCC(=O)c2ccc(Br)cc2)cc(C)[o+]1,–,–,·,·,·,·
O=C(/C=C\c1ccco1)Nc1nc(-c2ccccc2)cs1,–,–,–,?,–,?
O=C(NCc1ccccc1)C1C(c2ccc3c(c2)OCO3)=Nc2ccccc2N1C(=O)c1ccccc1 (configuration not stated),?,–,–,·,–,·
CC1C(=O)N(Cc2cn(CCC3OCCCO3)nn2)CCS(=O)(=O)N1Cc1ccc(-c2ccc(Cl)c(Cl)c2)cc1 (configuration not stated),–,?,-92,·,?,·
COCCn1c(SCc2cccc([N+](=O)[O-])c2)nc2ccccc2c1=O,?,–,?,?,?,?
CC(=O)Nc1ccc(NC(=O)COC(=O)c2c(C)nn(-c3ccccc3)c2C)cc1,–,–,–,–,–,?
COc1cc(/C(C)=N/NC(=O)Cc2c(C)[nH][nH]c2=O)ccc1O,–,–,-67,–,–,–
COCc1c(C(=O)N2CCN(c3ccccc3O)CC2)cnn1-c1nccc(-c2cccs2)n1,–,–,·,·,–,·
COc1ccccc1NC(=O)CSc1nc2ccccc2c(=O)n1C,·,·,?,·,14µM,·
CN1C=C/C(=C\c2cc[n+](C)c3ccccc23)c2ccccc21,·,·,-99.9,·,17.8µM,·
FC(F)(F)c1ccc(N2CCOCC2)c(Nc2nc3ccccc3n3cnnc23)c1,·,·,–,4.1µM,–,?
C=CCc1cccc(/C=N/NC(=O)CN2CCN(Cc3ccccc3)CC2)c1O,·,·,·,?,–,·
S=C(Nc1cccc(Br)c1)c1ccccc1,·,·,-74,–,–,?
CCn1cc(C(=O)NCc2ccccc2OC)c(=O)c2cc(S(=O)(=O)N3CCCCC3)ccc21,–,–,-76.7,?,–,–
O=C(NCc1ccc(Cl)cc1)N1CCN(S(=O)(=O)c2ccccc2)CC1,–,–,-67,–,–,?
FC(F)(F)c1nnc2c(Sc3ccc(Cl)cc3)nc3ccccc3n12,·,·,-102.6,–,?,–
COc1ccc(/C(O)=C2\C(=O)C(=O)N(CCN3CCOCC3)[C@H]2c2cccnc2)cc1OC,·,·,·,–,·,·
Cc1cccn2c(=O)c3cc(C(=O)NC4CCCCC4)c(=N)n(Cc4ccccc4)c3nc12,–,–,-61.3,–,–,?

# Screens as filed in PubChem BioAssay.
